Here are results for 8 compounds from PubChem BioAssay (Tox21).

Results filed as inconclusive are left out. Active and inactive are the calls of the source. Unless noted, calls follow the shape of the dose curve; as a rule, active = well fitted curve in the direction sought with a large enough effect in the repeat runs; inconclusive = weak or mixed curves; inactive = no such curve, though single readings can be large; an effect the other way counts as inactive or inconclusive.

Assay [1] in a line: qHTS assay to identify small molecule antagonists of the thyroid receptor (TR) signaling pathway - cell viability counter screen (AID 743064). Also: nearly all actives have a fitted effect of over 50% in size. Also: potency is read from the fitted curve at half-maximal effect. Summed up:
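Compounds were tested on GH3.TRE-Luc cells in the presence of T3 at 1 nM final. Following 23.5 h at 37 °C, cell viability was quantified by CellTiter-Fluor.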
(Quantitative high-throughput screening tests each substance at several concentrations.)

Assay [2] relates to thyroid hormone receptor (rat, GH3 cells). Kind of assay: qHTS assay to identify small molecule agonists of the thyroid receptor (TR) signaling pathway (AID 743066; calls by dose curve).
The target of assay [3] is Estrogen receptor (Homo sapiens) (UniProt P03372). Briefly: qHTS assay to identify small molecule antagonists of the estrogen receptor alpha (ER-alpha) signaling pathway (AID 743069; active = well fitted curve in the direction sought with a large enough effect in the signal ratio in the repeat runs, not every such curve was filed as active; the % refers to the signal ratio). In short, it runs like this: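 Estradiol-stimulated ER-alpha-UAS-bla HEK293 cells, 18 hr compound exposure at 37C. LiveBLAzer B/G substrate, 2 hr RT, fluorescence read.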
Sequence of Estrogen receptor (Homo sapiens) (P03372 whole entry, looked up): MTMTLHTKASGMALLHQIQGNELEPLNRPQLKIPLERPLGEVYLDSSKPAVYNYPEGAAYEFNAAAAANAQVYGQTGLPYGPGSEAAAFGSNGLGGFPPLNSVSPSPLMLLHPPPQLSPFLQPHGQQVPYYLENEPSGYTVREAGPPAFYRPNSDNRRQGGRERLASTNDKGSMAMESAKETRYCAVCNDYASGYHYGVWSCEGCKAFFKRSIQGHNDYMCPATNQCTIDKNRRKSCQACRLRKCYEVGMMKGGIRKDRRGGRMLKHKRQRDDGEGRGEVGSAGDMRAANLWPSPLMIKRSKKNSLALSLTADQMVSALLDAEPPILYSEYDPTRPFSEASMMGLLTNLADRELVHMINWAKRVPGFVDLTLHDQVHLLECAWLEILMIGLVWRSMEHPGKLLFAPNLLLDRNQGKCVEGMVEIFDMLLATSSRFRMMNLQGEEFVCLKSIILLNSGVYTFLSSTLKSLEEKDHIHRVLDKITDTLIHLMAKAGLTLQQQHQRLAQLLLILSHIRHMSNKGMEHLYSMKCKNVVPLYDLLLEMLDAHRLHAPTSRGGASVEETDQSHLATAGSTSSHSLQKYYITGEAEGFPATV
Assay [4] is described as follows: qHTS assay to identify small molecule antagonists of the estrogen receptor alpha (ER-alpha) signaling pathway - cell viability counter screen (AID 743074; calls by dose curve;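 also: HEK293 cells carrying ER-alpha-UAS-bla reporter stimulated with 17beta-estradiol; nearly all actives have a fitted effect of over 45% in size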; also: potency is read from the fitted curve at half-maximal effect).
Assay [5] addresses Estrogen receptor (Homo sapiens) (UniProt P03372). Briefly: qHTS assay to identify small molecule agonists of the estrogen receptor alpha (ER-alpha) signaling pathway (AID 743075; calls by dose curve;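 also: HEK293 GripTite cells with ER-alpha and UAS-driven beta-lactamase reporter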).
For assay [6] the target is unchanged. Kind of assay: qHTS assay to identify small molecule agonists of the estrogen receptor alpha (ER-alpha) signaling pathway using the BG1 cell line (AID 743079). Also: nearly all actives have a fitted effect of over 20% in size. To be noted: BG1Luc4E2 cells, ERE-luciferase agonist, 22 h; activation: at 70.3 µM (top of the series).
A short description of assay [7]: qHTS assay to identify small molecule antagonists of the estrogen receptor alpha (ER-alpha) signaling pathway using the BG1 cell line (AID 743080; calls by dose curve;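 also: BG1 cells stimulated with 17beta-estradiol alongside compound; nearly all actives have a fitted effect of over 25% in size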). To be noted: BG1Luc4E2 ERE-luciferase antagonist mode, luminescence; activity change, negative = inhibition: at 70.3 µM (top of the series). In short, it runs like this:
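Luciferase inhibition measured with ONE-Glo after 30 min at RT in BG1Luc4E2 cells given test compounds and 17beta-estradiol for 21.5 h at 37 C; CellTiter-Fluor viability read in the same wells beforehand.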

The nature of assay [8]: qHTS assay to identify small molecule antagonists of the estrogen receptor alpha (ER-alpha) signaling pathway using the BG1 cell line - cell viability counter screen (AID 743081).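 Also: compound given together with 17beta-estradiol as the ER stimulus; nearly all actives have a fitted effect of over 45% in size.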
A further assay deals with Aromatase (Homo sapiens) (UniProt P11511). Kind of assay: qHTS assay to identify aromatase inhibitors (AID 743083). Also: nearly all actives have a fitted effect of over 55% in size. Also: potency is read from the fitted curve at half-maximal effect.
Sequence of Aromatase (Homo sapiens) (P11511 whole entry, looked up): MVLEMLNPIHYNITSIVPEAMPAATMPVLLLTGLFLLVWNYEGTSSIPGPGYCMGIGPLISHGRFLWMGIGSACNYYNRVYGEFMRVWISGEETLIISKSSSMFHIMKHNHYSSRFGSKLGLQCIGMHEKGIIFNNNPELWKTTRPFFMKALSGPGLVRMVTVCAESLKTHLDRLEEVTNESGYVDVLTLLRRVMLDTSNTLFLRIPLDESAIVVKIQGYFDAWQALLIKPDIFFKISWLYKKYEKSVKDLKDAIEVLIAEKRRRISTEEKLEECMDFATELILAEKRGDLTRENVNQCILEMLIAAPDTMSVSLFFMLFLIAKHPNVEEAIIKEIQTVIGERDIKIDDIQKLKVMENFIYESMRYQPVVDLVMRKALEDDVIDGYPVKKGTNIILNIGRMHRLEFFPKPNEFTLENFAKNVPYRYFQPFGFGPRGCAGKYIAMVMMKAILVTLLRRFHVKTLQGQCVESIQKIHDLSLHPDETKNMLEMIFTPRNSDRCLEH
A short description of assay [9]: qHTS assay to identify small molecule that activate the aryl hydrocarbon receptor (AhR) signaling pathway - cell viability counter screen (AID 743086). Also: nearly all actives have a fitted effect of over 45% in size. Also: potency is read from the fitted curve at half-maximal effect. Summed up:
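HepG2-AhR-luc (HG2L7.5c1) cells, 4000/well, were preincubated 5 h at 37C, exposed to compound in qHTS format for 24 hr at 37C, then given CellTiter-Fluor for 30 min; viability was read as fluorescence in the reporter wells.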

For assay [10], the target named is Peroxisome proliferator-activated receptor gamma (Homo sapiens) (UniProt P37231). Briefly: qHTS assay to identify small molecule agonists of the peroxisome proliferator-activated receptor gamma (PPARg) signaling pathway (AID 743094; active = well fitted activation curve with a large enough effect in the signal ratio in the repeat runs, not every such curve was filed as active; the % refers to the signal ratio). In short, it runs like this: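 Beta-lactamase FRET fluorescence was the read-out after a 1 h room-temperature substrate step, following 17 h compound treatment at 37C of HEK293H cells expressing a UAS-driven bla reporter responsive to PPARg.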
Sequence of Peroxisome proliferator-activated receptor gamma (Homo sapiens) (P37231 whole entry, looked up): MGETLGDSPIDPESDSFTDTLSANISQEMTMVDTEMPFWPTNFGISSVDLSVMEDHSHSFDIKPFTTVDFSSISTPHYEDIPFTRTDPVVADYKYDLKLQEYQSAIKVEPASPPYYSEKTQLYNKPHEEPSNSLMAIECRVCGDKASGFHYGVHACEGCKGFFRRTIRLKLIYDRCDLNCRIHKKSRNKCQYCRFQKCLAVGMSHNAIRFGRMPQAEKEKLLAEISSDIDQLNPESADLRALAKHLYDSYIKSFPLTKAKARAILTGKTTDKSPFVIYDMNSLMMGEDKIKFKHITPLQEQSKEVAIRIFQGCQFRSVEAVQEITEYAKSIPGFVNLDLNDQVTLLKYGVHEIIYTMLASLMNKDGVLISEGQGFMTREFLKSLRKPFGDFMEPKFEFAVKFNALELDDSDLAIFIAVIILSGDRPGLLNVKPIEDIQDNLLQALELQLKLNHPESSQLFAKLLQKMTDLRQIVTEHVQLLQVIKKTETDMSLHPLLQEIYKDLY

For assay [11] the target is unchanged. Kind of assay: qHTS assay to identify small molecule antagonists of the peroxisome proliferator-activated receptor gamma (PPARg) signaling pathway (AID 743191; calls by dose curve; also: nearly all actives have a fitted effect of over 30% in size). In short, it runs like this:
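GeneBLAzer PPARg UAS-bla HEK293H cells carrying a UAS-driven beta-lactamase reporter were plated at 3000 cells/well, preincubated 5 h at 37C, then given compound for 17 h at 37C; LiveBLAzer B/G FRET substrate was read after 1 h at room temperature.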

Assay [12] in a line: qHTS assay to identify small molecule antagonists of the peroxisome proliferator-activated receptor gamma (PPARg) signaling pathway - cell viability counter screen (AID 743194). Also: nearly all actives have a fitted effect of over 55% in size. Also: potency is read from the fitted curve at half-maximal effect. In short, it runs like this: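 PPARg-UAS-bla HEK293H cells were plated, rested 5 h at 37 C, then treated with compounds plus rosiglitazone (50 nM final) for 17 h at 37 C; viability was then read by CellTiter-Glo luminescence after 30 min at room temperature.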

Assay [13] can be described thus: qHTS assay for small molecule agonists of the antioxidant response element (ARE) signaling pathway - cell viability counter screen (AID 743203; calls by dose curve; also: nearly all actives have a fitted effect of over 55% in size; also: potency is read from the fitted curve at half-maximal effect). In short, it runs like this:
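HepG2 cells carrying ARE-driven beta-lactamase; 2,000 cells/well; 5 hrs plating; compound pinned from DMSO; 16 hrs 37C/5% CO2; CellTiter-Glo added; 30 min RT; luminescence.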

Assay [14] in a line: qHTS assay for small molecule activators of the heat shock response signaling pathway - cell viability counter screen (AID 743209). Also: nearly all actives have a fitted effect of over 50% in size. Also: potency is read from the fitted curve at half-maximal effect. In short, it runs like this:
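Luminescence from CellTiter-Glo, added after the beta-lactamase FRET read, gave the viability signal. Cells were HSE-bla HeLa treated with DMSO-dissolved compounds for 5 h at 37 C following overnight plating.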

Assay [15] can be described thus: qHTS assay for small molecule activators of the heat shock response signaling pathway (AID 743210; active = well fitted activation curve with a large enough effect in the signal ratio in the repeat runs, with a control signal flat, not every such curve was filed as active; the % refers to the signal ratio;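 also: HeLa cells with beta-lactamase reporter driven by heat shock elements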). Summed up: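 Reporter gene assay: HeLa cells stably bearing an HSE-bla construct, compound treatment 5 h at 37 C, LiveBLAzer substrate 2.5 h at RT, fluorescence intensity.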
Assay [16] can be described thus: qHTS assay to identify small molecule antagonists of the thyroid receptor (TR) signaling pathway (AID 743065). Also: potency is read from the fitted curve at half-maximal effect; nearly all actives have a fitted effect of over 55% in size. Summed up:
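GH3.TRE-Luc rat pituitary cells carrying two TR response elements driving luciferase were plated for 4 h, given compound plus 1 nM T3 (final), and incubated 23.5 h at 37 C. ONE-Glo luminescence measured reporter inhibition; CellTiter-Fluor fluorescence tracked cytotoxicity.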

Assay [17] is described as follows: qHTS assay to identify aromatase inhibitors - cell viability counter screen (AID 743084). Also: potency is read from the fitted curve at half-maximal effect.
The target of assay [18] is Aryl hydrocarbon receptor (Homo sapiens) (UniProt P35869). Kind of assay: qHTS assay to identify small molecule that activate the aryl hydrocarbon receptor (AhR) signaling pathway (AID 743085). Also: nearly all actives have a fitted effect of over 15% in size. Also: potency is read from the fitted curve at half-maximal effect.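 As to activation: HG2L7.5c1 human HepG2 liver cells with stably integrated DRE-driven firefly reporter.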 In short, it runs like this:
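24 h compound exposure, 37C, HepG2-derived HG2L7.5c1 cells with DRE-responsive luciferase. Readouts: fluorescence viability, then luminescence at room temperature after 30 min.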

Assay [19] is described as follows: qHTS assay for small molecule agonists of the antioxidant response element (ARE) signaling pathway (AID 743202; active = well fitted activation curve with a large enough effect in the signal ratio in the repeat runs, not every such curve was filed as active; the % refers to the signal ratio). Summed up: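 Compounds delivered in DMSO to ARE-bla HepG2 cells (2,000 cells/well, pre-incubated 5 h) and left 16 h at 37 C. LiveBLAzer B/G FRET substrate then added for 2 h at RT before fluorescence reading.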

Sequence of Aryl hydrocarbon receptor (Homo sapiens) (P35869 whole entry, looked up): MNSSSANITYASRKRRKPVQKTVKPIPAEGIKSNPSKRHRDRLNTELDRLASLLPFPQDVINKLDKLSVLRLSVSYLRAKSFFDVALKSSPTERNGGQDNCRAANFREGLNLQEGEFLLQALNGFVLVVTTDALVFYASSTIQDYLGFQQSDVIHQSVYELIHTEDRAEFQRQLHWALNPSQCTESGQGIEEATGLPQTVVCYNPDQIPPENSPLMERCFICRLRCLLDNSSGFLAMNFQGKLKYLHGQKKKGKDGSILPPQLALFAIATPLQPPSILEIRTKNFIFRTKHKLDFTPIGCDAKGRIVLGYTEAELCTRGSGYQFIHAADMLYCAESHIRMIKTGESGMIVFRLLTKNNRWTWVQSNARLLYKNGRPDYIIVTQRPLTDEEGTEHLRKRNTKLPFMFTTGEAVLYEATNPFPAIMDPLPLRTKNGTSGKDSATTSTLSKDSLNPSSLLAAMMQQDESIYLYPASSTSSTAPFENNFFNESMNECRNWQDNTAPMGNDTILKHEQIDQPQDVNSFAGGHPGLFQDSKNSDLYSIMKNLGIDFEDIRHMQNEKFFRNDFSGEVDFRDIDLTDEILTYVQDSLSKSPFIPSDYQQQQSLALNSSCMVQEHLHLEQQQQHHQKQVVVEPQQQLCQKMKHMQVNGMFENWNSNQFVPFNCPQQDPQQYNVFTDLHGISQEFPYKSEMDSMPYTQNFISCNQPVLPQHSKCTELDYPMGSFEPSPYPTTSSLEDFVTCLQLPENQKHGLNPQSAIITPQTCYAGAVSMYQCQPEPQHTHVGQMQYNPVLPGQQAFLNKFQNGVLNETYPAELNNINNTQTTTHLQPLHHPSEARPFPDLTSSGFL

`O=C1OC(=O)c2cccc3cccc1c23`: the Potency entry in assay [1], in assay [2], in assay [3], in assay [4], in [5] and in assay [6] was “inactive” throughout. Besides, the Potency result (in assay [7]; in [8]; with Aromatase (Homo sapiens); in [9]; in assay [10]; in assay [11]) was “inactive” in each case. In addition, the Potency entry in [12], in assay [13], in assay [14] and in [15] was “inactive” throughout.

Turning to `O=C1C=CC(=O)N1c1ccccc1`, the Potency was 4.86 µM (active) in assay [1]; 4.86 µM (active) in [16]; 10.9 µM (active) with Aromatase (Homo sapiens); 9.69 µM (active) in assay [17]; 61.1 µM (active) in assay [9]; 13.8 µM (active) in [12]. Moreover, the figures for the Potency in assay [13] and in assay [14] were 12.2 µM (active) and 21.9 µM (active), respectively. Moreover, the Potency result in [2] and in [18] was “inactive” in each case.

For `CNCC[C@H](Oc1cccc2ccccc12)c1cccs1`, the Potency in assay [1] is 7.5 µM (active); in assay [16], 7.5 µM (active); in assay [18], 11.9 µM (active); in assay [12] it was 11.9 µM (active); in [13], 6.68 µM (active); in [14], 29.8 µM (active). Moreover, the Potency entry in assay [9] is “inactive”.

Take `COC(=O)CC#N`: the Potency entry in assay [1], in assay [2], in [3], in assay [4], in [5] and in assay [6] was “inactive” throughout. Besides, the Potency entry (in assay [7]; in [8]; in the assay with Aromatase (Homo sapiens); in assay [17]; in assay [18]; in assay [9]) was “inactive” throughout. For the same compound, the Potency entry in assay [10], in [11], in assay [12], in [19], in [13] and in assay [14] was “inactive” throughout. Moreover, in assay [15], the Potency entry is “inactive”.

As to `Cc1c(C)n(Cc2ccccc2)c2ccc(C(=O)OCCN(C)C)cc12`, the figures for the Potency in assay [1] and in [16] were 7.5 µM (active) and 10.6 µM (active), respectively. Also, the Potency result (in assay [8]; in the assay with Aromatase (Homo sapiens); in [17]; in assay [10]; in assay [12]; in assay [13]) was “inactive” each time. In addition, the Potency entry in [14] was “inactive”.

On to `S=P(N1CC1)(N1CC1)N1CC1`, for which the Potency result in [1], in assay [2], in assay [3], in assay [4], in assay [5] and in [6] was “inactive” throughout. The Potency entry (in assay [7]; in assay [8]; with Aromatase (Homo sapiens); in assay [17]; in assay [18]; in [9]) was “inactive” each time. Further, the Potency entry in assay [10] is “inactive”.

Turning to `CC(C)(C)c1cc(/C=C2\SC(=N)NC2=O)cc(C(C)(C)C)c1O`, the Potency was 21.7 µM (active) in [1]; 13.7 µM (active) in assay [16]; 54.9 µM (active) in [4]; 43.6 µM (active) in assay [12]; 24.3 µM (active) in [13]; 43.6 µM (active) in assay [14]. The Potency result in assay [8] and in assay [18] was “inactive” each time.

As for `C[C@@H]1CC[C@H]2C(C)(C)[C@H]3C[C@@]12CC[C@@]3(C)O`, the Potency in [16] is 54.4 µM (active). Besides, the Potency entry in assay [2], in [3], in [4], in assay [5], in [6] and in [8] was “inactive” throughout. Besides, the Potency result (with Aromatase (Homo sapiens); in assay [17]; in [18]; in assay [9]; in assay [10]; in [12]) was “inactive” in each case. Moreover, the Potency entry in assay [19] and in assay [13] was “inactive” throughout.
